From PubChem BioAssay
Phagocytosis inh – inhibitors of macrophage phagocytosis, primary screen, imaging, J774A.1 cells, IgG beads; J774A.1 macrophage IgG-bead phagocytosis; inhibition, % at 5 µM; 0.07% of 110,000 active; AID 1029, 2008;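 active = inhibition above the mean of the plate negative controls plus 5 SD, cut at about 13% in these data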;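 also: phagocytic index as fraction of beads internalized from green versus red external bead signal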
Mac1 fbg enh – enhancers of CD11b/CD18 adhesion to fibrinogen, primary screen, K562 cells, luminescence. Integrin beta-2 (Homo sapiens) + Integrin alpha-M (Homo sapiens), P05107+P11215. activation, % at 10 µM. ATPlite luminescence. AID 1499, 2009. 0.07% of 93,000 active;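 active = 10 µM primary screen giving 50% or more activity, confirmed by 40% or more on retest at that dose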
Mac1 fbg inh – inhibitors of CD11b/CD18 adhesion to fibrinogen, primary screen, K562 cells, luminescence | ATPlite luminescence; Mn2+ added to activate the integrin | inhibition, % at 10 µM | 0.54% of 93,000 active | Integrin beta-2 (Homo sapiens) + Integrin alpha-M (Homo sapiens), P05107+P11215;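 active = primary inhibition of 50% or more at 10 µM, then 40% or more on retest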
TNAP act mid DEA – human TNAP enzyme activators, primary screen, biochemical, luminescent, intermediate phosphate acceptor level. Alkaline phosphatase, tissue-nonspecific isozyme (Homo sapiens), P05186. purified TNAP, CDP-star luminescence, 100 mM DEA, 30 min; hits give high values; scale: 0 levamisole-inhibited, 1 vehicle-only enzyme. activation factor at 20 µM. 64,000 tested, under 10 active;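 active = activation factor of at least 2 at 20 µM, relative to controls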
FAK blocker – FAK kinase inhibitors, primary screen, biochemical. biochemical FAK kinase activity assay. inhibition, %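 (tested at 7 µM)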. 0.84% of 97,000 active. AID 727, 2007
Target sequence (Q05397 whole entry, looked up): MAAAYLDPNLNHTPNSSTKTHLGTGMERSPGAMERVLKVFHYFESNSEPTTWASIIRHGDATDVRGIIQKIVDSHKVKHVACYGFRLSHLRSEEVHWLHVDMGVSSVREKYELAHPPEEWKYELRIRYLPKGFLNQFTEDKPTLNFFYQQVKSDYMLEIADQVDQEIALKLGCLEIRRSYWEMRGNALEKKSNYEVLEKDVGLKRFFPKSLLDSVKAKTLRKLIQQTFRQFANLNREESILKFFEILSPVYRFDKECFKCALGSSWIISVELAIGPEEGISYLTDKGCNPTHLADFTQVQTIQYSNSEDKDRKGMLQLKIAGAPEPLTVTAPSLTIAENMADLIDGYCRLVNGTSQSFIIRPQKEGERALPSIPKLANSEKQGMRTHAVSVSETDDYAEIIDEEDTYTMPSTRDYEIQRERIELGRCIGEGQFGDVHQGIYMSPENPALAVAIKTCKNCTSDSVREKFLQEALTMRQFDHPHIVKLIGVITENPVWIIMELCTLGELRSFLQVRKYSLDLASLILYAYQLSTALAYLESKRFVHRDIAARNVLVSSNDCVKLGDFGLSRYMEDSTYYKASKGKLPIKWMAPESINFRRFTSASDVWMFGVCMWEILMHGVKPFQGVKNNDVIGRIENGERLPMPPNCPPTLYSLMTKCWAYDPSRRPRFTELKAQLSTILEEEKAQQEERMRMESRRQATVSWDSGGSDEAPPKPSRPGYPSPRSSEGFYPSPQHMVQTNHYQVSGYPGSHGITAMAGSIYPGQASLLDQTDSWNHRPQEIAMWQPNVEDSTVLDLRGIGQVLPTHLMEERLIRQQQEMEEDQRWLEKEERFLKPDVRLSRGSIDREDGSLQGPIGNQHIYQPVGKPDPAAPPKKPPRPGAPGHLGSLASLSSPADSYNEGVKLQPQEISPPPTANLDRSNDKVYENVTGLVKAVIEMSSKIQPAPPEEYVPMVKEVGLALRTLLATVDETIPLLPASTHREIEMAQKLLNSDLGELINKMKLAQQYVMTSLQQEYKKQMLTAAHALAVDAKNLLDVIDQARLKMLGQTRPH
FAK inh conf – FAK kinase inhibitors, retest, confirmation, biochemical | shares compounds with FAK blocker | FAK kinase biochemical inhibition assay | inhibition, % at 7 µM | 28% of 750 active
Hits are given with their value; . = inactive; / = not tested or not shown. Only some compounds are listed: those with a hit (about 0.96% of all), similar ones and a draw of the others. Rule as the data show it, unless noted: active = inhibition above about 19%; inactive = the rest.

SMILES	Phagocytosis inh	Mac1 fbg enh	Mac1 fbg inh	TNAP act mid DEA	FAK blocker	FAK inh conf
CN1c2ccccc2C(C)(C)C12C=Nc1c(cc(N3CCOCC3)c3ccccc13)O2 (centres undefined)	/	/	/	/	40	.
Cc1ccc(Cn2ccc(-c3cnc(-c4ccccc4)s3)n2)cc1	.	.	.	/	.	/
O=S(=O)(c1ccccc1C(F)(F)F)N1CCOCC1	.	.	.	.	.	/
CCC(Oc1ccccc1)C(=O)Nc1nnc(C(F)(F)F)s1 (centres undefined)	.	.	74	.	.	/
COc1ccccc1NC(=O)c1nn(-c2ccc(Cl)cc2)ccc1=O	.	.	.	/	25	.
CC(=O)Nc1ccc2[nH]c(C)cc(=O)c2c1	.	.	.	/	81	.
Cc1ccc(-c2nc(NCc3ccco3)c3ccccc3n2)cc1	.	/	/	/	/	/
CCN1CCN(CCNC(=O)C2CCCN(Cc3nc(-c4cccc(Cl)c4)oc3C)C2)CC1 (centres undefined)	.	.	.	.	.	/
CC(C)(C)c1nc(SCC(=O)Nc2ccc(N3CCOCC3)cc2)c2ccccc2n1	/	/	/	/	32	.
COCCn1c(SCC(=O)NCc2ccco2)nnc1-c1c[nH]c2ccccc12	.	.	.	/	40	.
COc1ccccc1/C=N/NC(=O)C(=O)N1CCN(c2ccccc2OC)CC1	.	/	/	/	/	/
O=C(N1CCOCC1)N1c2ccccc2Sc2ccccc21	/	/	/	/	40	.
CCOc1cc(/C=C2/NC(=S)NC2=O)ccc1OCc1ccc([N+](=O)[O-])cc1	.	.	.	/	41	22
CC(C)(C)C(=O)NC(=C(Cl)Cl)P(=O)(O)O	/	.	.	.	66	52
Cc1ccc(NC2=C/C(=N/S(=O)(=O)c3cccs3)c3ccccc3C2=O)cc1C	.	/	/	/	/	/
N#Cc1c(-c2ccco2)cc(-c2cccnc2)nc1N	.	.	.	.	20	.
COc1ccc(/C=C2/C(=O)OCc3cc(OC)c(OC)cc32)cc1	.	/	/	/	/	/
C=CCN1C(=O)/C(=C/c2ccc(O)cc2)S/C1=N/c1nccs1	.	/	/	/	/	/
Cc1cccc(OCCCCc2c(C)n[nH]c2C)c1C	.	.	90	.	.	/
COC(=O)CSc1nc(C(C)C)nc2ccccc12	.	.	.	.	40	23
Cc1cc(C)n(-c2nc(Nc3ccccc3)nc(-n3nc(C)cc3C)n2)n1	.	.	.	.	26	.
Oc1oc(-c2ccccc2)nc1C=Nc1ccccc1	/	/	/	/	.	/
CC(OC1=CC(=O)CCC1)C(=O)c1ccccc1 (centres undefined)	187.1	.	.	.	.	/
CCC1(CC)NC(=O)N(CC(=O)Nc2sc3c(c2C(N)=O)CCC3)C1=O	.	.	.	.	28	.
COc1cc(/C=C(/C#N)c2ccc(F)cc2)ccc1Oc1ccc([N+](=O)[O-])cn1	.	/	/	/	/	/
SMILES	Phagocytosis inh	Mac1 fbg enh	Mac1 fbg inh	TNAP act mid DEA	FAK blocker	FAK inh conf
CS(=O)(=O)N1CCN(c2ccccc2NC(=O)c2ccc(Br)o2)CC1	.	.	.	/	21	.
CC(C)OCCCN1CN(S(=O)(=O)c2cccc(Cl)c2)c2nc3ccccc3nc21	/	/	/	/	.	/
CCOC(=O)CSc1nc(C)c2ccccc2n1	.	.	.	/	.	/
CC(=O)Nc1ccc(N=Cc2nc(-c3ccc(C)cc3)oc2O)cc1	/	.	.	.	24	.
CC(NC(=O)NCc1cccnc1)(C(F)(F)F)C(F)(F)F	.	.	.	.	.	/
Cn1nc(C(F)(F)F)c(C(=O)Nc2ccc(F)cc2F)c1Sc1ccc(C(F)(F)F)cc1	/	/	/	/	.	/
O=C(NCC1CCCO1)C1CCN(S(=O)(=O)c2cccc3nonc23)CC1 (centres undefined)	.	.	.	.	.	/
CCc1ccc(OCC(=O)N/N=C2\CC(=O)c3ccccc32)cc1	.	.	.	/	32	.
O=C(Oc1cc2oc(=O)c3c(c2cc1Cl)CCCC3)c1cccs1	/	.	53	/	/	/
CC(=O)NCCNC(=O)CCNC(=O)c1ccc(Cl)cc1	.	.	.	/	.	/
CC1(C)Oc2ccc3ccc(=O)oc3c2-c2cn[nH]c21	.	.	.	/	24.2	/
Cc1cc(C)n(-c2nc(N(c3ccccc3)c3ccccc3)nc(-n3nc(C)cc3C)n2)n1	/	/	/	/	.	/
OC(COc1ccc(C2C=CCC2)cc1)CN1CCCCC1 (centres undefined)	.	.	.	.	22	.
N#Cc1c(N)nc2c(c1-c1ccc3c(c1)OCO3)CCc1ccccc1-2	.	/	/	/	/	/
CCCN(CCC)C(=O)CSc1nc2n[nH]c(C)c2c(=N)n1-c1ccc(OC)cc1	.	.	.	/	22	.
CCCCC(=O)Nc1sc2c(c1C(N)=O)CCC2	.	.	.	.	20	.
Cc1ccc(OCC(=O)NN=C2c3ccccc3-c3ccccc32)cc1	.	.	.	/	.	/
Cc1ccc(C(=O)c2c(C)oc3c2C(=O)C(=O)c2ccccc2-3)cc1	/	/	/	/	21	.
CCCOc1ccc(C(=O)O/N=C(\CC)c2ccc(C)cc2)cc1	.	.	.	/	/	/
Cc1ccc2nc(/C(C#N)=C\c3ccc(N4CCCCC4)c([N+](=O)[O-])c3)[nH]c2c1	.	.	.	/	24	.
CN(C)c1ccc(/C=C/c2ccncc2)cc1	.	.	.	.	.	/
CC(=O)Nc1cc(OC(C)=O)c2nonc2c1OC(C)=O	.	.	59	.	57	.
CC(C)(C)c1nc(SCC(=O)Nc2ccc3c(c2)OCCO3)c2ccccc2n1	/	/	/	/	19	.
CCOc1ccccc1-c1nc(-c2ccc(NC(=O)Cc3ccc(OC)cc3)cc2)no1	/	/	/	.	25	.
CCOc1ccc(OCCCC(=O)O)cc1	.	.	.	/	.	/
SMILES	Phagocytosis inh	Mac1 fbg enh	Mac1 fbg inh	TNAP act mid DEA	FAK blocker	FAK inh conf
CC(OC(=O)CN1C(=O)NC(C)(C)C1=O)C(=O)c1ccccc1 (centres undefined)	.	.	.	/	.	/
COC(=O)c1c(NC(=O)Cc2cccs2)sc2c1CCCC2	.	.	.	.	21	.
CC(C)(C)C(=O)Nc1cc2nn(-c3ccccc3)nc2cc1Cl	.	.	98.9	/	.	/
O=C(O)c1cnc(-c2ccccc2)nc1Sc1ccccc1	/	/	/	/	.	/
CCOC(=O)N1CCN(C(=O)C2CCCN(Cc3nc(-c4ccc(Cl)cc4)oc3C)C2)CC1 (centres undefined)	/	.	70	.	.	/
N#C/C(=C/c1ccc(N2CCCC2)c([N+](=O)[O-])c1)c1nc2ccccc2[nH]1	/	/	/	/	.	/
Cc1c(C(=O)OCC2CCCO2)[nH]c2c1C(=O)CC(c1ccco1)C2 (centres undefined)	.	.	.	.	26	.
Nc1nc(C2CCCN2S(=O)(=O)c2ccc(Cl)cc2)cs1 (centres undefined)	.	.	.	.	.	/
Cc1cccc(NC(=O)CCSc2nnc(Cc3ccccc3)o2)c1	.	/	/	/	/	/
Cc1oc(=O)c(NC(=O)c2cccc(Cl)c2)cc1C(=O)c1ccccc1	/	/	/	/	.	/
